ERK AVP block: vasopressin-driven ERK pathway inhibition; HEK293-V1b, vasopressin-stimulated pERK AlphaScreen; Potency, µM (titrated, usually from 57.5 µM), for the others: at the top dose activity, negative = inhibition, most hits filed as inhibitors; actives 0.99% (n = 72,000); AID 995; also: % is scaled to controls: 0 for no effect and ±100 for the full control effect; nearly all actives have a fitted effect of over 55% in size
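qHTS, compounds titrated on V1b-expressing HEK293 cells. Preincubation 30 min at 37C, vasopressin 25 nM for 5 min, lysis 10 min, bead incubation 5 hr at room temperature.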
p53ts 32C kill: kills p53ts cells at the permissive temperature; H1299-p53A138V at 32C, ATP luminescence viability, 24 h; Potency, µM (top dose mostly 46.1 µM), without a hit: at the highest dose activity change, negative = cytotoxicity, hits mostly cytotoxic; actives 0.93% (n = 130,000); AID 924;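 also: 0% = DMSO and -100% = full killing by reference compound; nearly all actives have a fitted effect of over 55% in size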
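Viability by ATPlite luminescence after 24 h compound treatment (up to 46 uM) at the permissive 32C. Cells are H1299 carrying p53 A138V. Scale runs from DMSO basal to 100 uM tamoxifen as full kill; AC50 from Hill fits.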
Imprint erasure: inducers of genomic imprint erasure in mouse ES cells. Potency, µM (series often up to 60.7 µM), for the others: top-dose activity change, positive = activation, usual class: activators. actives 0.02% (n = 110,000). mouse ES Peg3-LacZ reporter, beta-gal luminescence, 40 h
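Gelatin-coated wells received 300 freshly trypsinized female ES cells with a Peg3LacZ-Neo reporter on the maternal allele, then incubated 40 hours at 37C. BetaGlo was added for 5 minutes at room temperature before a single luminescence read.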
p53ts 39C kill: kills p53ts cells at the nonpermissive temperature. H1299-p53A138V viability at 39C, ATP luminescence, 24 h. Potency, µM (top dose mostly 46.1 µM), inactives show at the highest dose activity change, negative = cell killing, hits mostly cytotoxic. actives 1.5% (n = 130,000); also: % is scaled to controls: 0 for no effect and ±100 for the full control effect; nearly all actives have a fitted effect of over 55% in size
IkB sig inh: suppresses IkB signaling in ABC-DLBCL reporter cells; ABC-DLBCL IkBa-CBG/CBR dual luciferase ratio, 4 h; response scale: scaled: untreated 0%, proteasome inhibitor 100%; Potency, µM (top dose mostly 57.1 µM), without a hit: at the top dose IkBa stabilization activation; actives 0.04% (n = 110,000); active = well fitted curve in the direction sought with a large enough effect in the signal ratio, not every such curve was filed as active; inconclusive = small, poorly fitted or top-dose-only effect, or a change in a side signal; the % refers to the signal ratio;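 also: the direction sought is a rising ratio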
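Luminescence ratio of IκBα-fused green versus native red beetle luciferase in OCI-Ly3 cells, 4 h post-doxycycline with compound; red signal alone, scaled from basal (0%) to zero light (-100%), flagged nonspecific or cytotoxic effects.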
* hit, by the source's call; ? = inconclusive; . = not tested or not shown; ! = not active in a repeat; [ ] = dose if it differs, or a comment. Hits are enriched below; roughly 2.3% of the tested compounds scored in any of these assays. Unless noted, calls follow the shape of the dose curve; as a rule, active = well fitted curve in the direction sought with a large enough effect; inconclusive = small, poorly fitted or top-dose-only effect, or another doubt; inactive = no such curve, though single readings can be large; an effect the other way counts as inactive or inconclusive. Potency is read from the fitted curve at half-maximal effect.

SMILES	ERK AVP block	p53ts 32C kill	Imprint erasure	p53ts 39C kill	IkB sig inh
O=C(NCCO)c1ccc(-n2c(=O)c(=O)[nH]c3ccccc32)cc1	.	3%	.	-6%	.
Oc1cc(CN2COc3ccccc32)c(O)cc1CNC1CCCCC1	5%[11.5 µM]	1%[9.22 µM]	-2%[10.9 µM]	2%[9.22 µM]	3%[11.4 µM]
COc1ccc(-c2c3c(=O)n(C)c(=O)n(C)c3c3nnc4ccccc4n23)cc1	-6%	6%	-5%	2%	2%
CC1(C)CC(=O)C2=C(C1)OC1=C(C(=O)CC(C)(C)C1)C2c1ccc(O)cc1O	10µM*	25µM*	-32%	145%	?
O=S(=O)(NCc1ccc(F)cc1)c1ccc2[nH]c3c(c2c1)CCCC3	.	9%	.	.	.
Cc1ccc2[nH]c(-c3ccccc3)cc(=O)c2c1	-6%	6.3µM*	-71%	5µM*	14%
CCCCCCCCC/C=C/CC1CC(=O)OC1=O (stereo not drawn)	-17%	-19%[1.84 µM]	-7%	10%	3%
CCCCCCCCCCCCCCCCOC[C@@H](COCC(F)(F)F)OP(=O)(O)OCO	.	.	.	.	-6%
Brc1ccc2c(c1)c1nc3ccccc3nc1n2CCN1CCOCC1	32µM*	2%	-16%	-10%	14%
CCOc1ccc(-c2nc(C#N)c(N3CCCCCC3)o2)cc1	20µM*	-5%	-16%	3%	2%
CC(C)c1ccc(-c2noc(SCC(=O)N3CCCCC3)n2)cc1	.	13µM*	-4%[10.9 µM]	16µM*	?
c1ccc(-c2csc3ncn4cnnc4c23)cc1	6.3µM*	4%	-4%	-1%	1%
O=C(NCCN1CCCC1)c1ccc(-n2c(=O)c(=O)[nH]c3ccccc32)cc1	.	4%	.	-1%	.
c1ccc(C(c2cccc3c2ccc2ccccc23)[C@H](c2ccccc2)c2cccc3c2ccc2ccccc23)cc1 (stereo partly drawn)	.	.	-4%[10.9 µM]	.	.
O=c1oc2ccccc2c(O)c1/C=N/c1nc(-c2ccc(O)c(O)c2)cs1	-4%[11.5 µM]	3%[9.22 µM]	-18%[10.9 µM]	7%[9.22 µM]	?
COCC(=O)O[C@]1(CCN(C)CCCc2nc3ccccc3[nH]2)CCc2cc(F)ccc2[C@@H]1C(C)C	20µM*	?	-30%	?	-15%
O=C(NCc1ccccc1)c1nc(S(=O)(=O)Cc2ccc(F)cc2)ncc1Cl	.	16µM*	-25%[10.9 µM]	5µM*	?
COc1ccccc1N1CCN(C/C=C/c2ccc(N(C)C)cc2)CC1	16µM*	-13%	-12%	-11%	0%
CCCC[C@]1(C2CCCC2)Cc2cc(OCC(=O)O)c(Cl)c(Cl)c2C1=O	38%	14%	.	-1%	3%
C[C@@H](/C=C\c1cccc(Oc2ccc(F)cc2)c1)N(O)C(N)=O	?	32µM*	-30%	32µM*	?
CC(C)(C)OC=O	16%	5%[1.84 µM]	-5%	1%	0%
CC(=O)[C@@H]1CC[C@@H]2[C@@H]3CC=C4C[C@H](OS(=O)(=O)O)CC[C@@]4(C)[C@H]3CC[C@]21C	-8%	6%	.	17%	1%
O=c1c2c(nc3c(-c4cccc5ccccc45)c[nH]n13)CCC2	4%	?	?	-19%	?
CCCN(CCC)CCCNC(=O)c1cc2c(-c3ccc(Cl)cc3)nn(C)c2s1	.	-10%	2%[10.9 µM]	13µM*	?
Cc1ccc2scc(N3CCN(c4cccc(C(F)(F)F)c4)CC3)c(=O)c2c1	.	-4%	-25%[10.9 µM]	?	-1%
SMILES	ERK AVP block	p53ts 32C kill	Imprint erasure	p53ts 39C kill	IkB sig inh
O=C(Nc1cccc2ccccc12)OC1C=CS(=O)(=O)C1 (stereo not drawn)	10µM*	?	-23%	?	?
Cc1cc(N)n2ncc(-c3ccccc3)c2n1	25µM*	?	3%	10µM*	?
Cc1cc(C)c(C)c(S(=O)(=O)NCCC(=O)O)c1C	.	5%	.	-10%	.
CC(C)N(C)C	-15%	7%[1.84 µM]	0%	2%	-2%
CCCCC(=O)Oc1ccc2oc(-c3ccc(OC)cc3)cc(=O)c2c1	.	?	-35%[10.9 µM]	6.3µM*	?
O=C(Cn1c(=O)c2ccccc2n(CC(=O)Nc2ccc(F)cc2)c1=O)NCCc1ccccc1	.	2%	-8%[10.9 µM]	-2%	?
Cc1ccc(Cl)cc1Nc1nn2c(=O)c3ccc(C(=O)NCc4ccc(F)cc4)cc3nc2s1	.	1%	-12%[10.9 µM]	13µM*	?
COc1cc(NC(=O)c2cc3c(s2)-c2ccccc2OC3)cc(OC)c1OC	.	13µM*	-9%[10.9 µM]	?	?
Clc1ccc2nc(-c3ccccc3)[nH]c2c1	25µM*	10µM*	-89%	13µM*	.
c1csc(-c2nc3ccccc3[nH]2)c1	-11%	-21%	-73%	-15%	2%
CCn1c(=O)c(C(=O)Nc2ccc(C(C)=O)cc2)nc2ccccc21	.	10µM*	2%[10.9 µM]	13µM*	2%
C[C@@H](c1ccccc1)N1C(=O)[C@H]2[C@H]3[C@H](O)[C@H](O)C/C(=N/NC(=O)OCc4ccccc4)[C@@H]3CC[C@@H]2C1=O	11%[11.5 µM]	-1%[9.22 µM]	.	-4%[9.22 µM]	.
COc1ccc(OC(=O)c2cc(-c3ccc4c(c3)OCCO4)on2)cc1	.	13µM*	-21%[10.9 µM]	13µM*	1%
CSc1ccc2c(c1)N(CC[C@H]1CCCCN1C)c1ccccc1S2	.	.	-16%[16.8 µM]	13µM*!	0%[25.6 µM]
C=CCn1c2ccccc2c2nnc(SCCCn3c(=O)[nH]c4ccccc43)nc21	13µM*	?	-40%	?	?
Cc1ccc(-c2cc(C(=O)N3CCN(c4ccccc4)CC3)c3ccccc3n2)cc1C	.	13µM*	5%[10.9 µM]	10µM*	1%
CC1CCC2C(=O)N3C(CCC(C)C3c3ccc(-c4ccco4)cc3)C(=O)N2C1c1ccc(-c2ccco2)cc1 (stereo not drawn)	35%[11.5 µM]	2%[9.22 µM]	.	13%[9.22 µM]	.
CC(C)(N)C(=O)N[C@@H]1C(=O)N2[C@@H]1SC(C)(C)[C@H]2C(=O)O	-18%[11.5 µM]	-3%[9.22 µM]	-7%[10.9 µM]	-1%[9.22 µM]	0%[11.4 µM]
CCc1c(C#N)c(N)nc(SCC(=O)OCc2ccccc2)c1C#N	32µM*	3%	6%	10%	3%
COC(=O)[C@H](N)Cc1ccc(Cl)cc1	6%	14%	.	8%	-3%
Cc1cc(C)cc([N+](=O)[O-])c1	16%	5%[1.84 µM]	2%	-3%	1%
Cc1cc(N2CCN(C)CC2)nc2ccc(NC(=O)Nc3ccc(F)cc3)cc12	.	-13%	-10%[10.9 µM]	?	?
C/C(=N/O)[C@@H]1C[C@H](CC(=O)O)C1(C)C	-16%[11.5 µM]	-8%[9.22 µM]	-12%[10.9 µM]	9%[9.22 µM]	-1%[11.4 µM]
O=C(Oc1ccc(Cl)cc1)c1cc(-c2ccc3c(c2)OCCO3)on1	.	-15%	-13%[10.9 µM]	?	1%

Assay outcomes: PubChem, National Center for Advancing Translational Sciences (NCATS)
